In publication PMC7862700, “An all-to-all approach to the identification of sequence-specific readers for epigenetic DNA modifications on cytosine”:

Tests used:
Experiment in all cases: DAPPL (digital affinity profiling via proximity ligation, sequencing); 10 mM Tris-HCl pH 7.5, 50 mM NaCl, 1 mM DTT, 4% glycerol, room temperature, 30 min; GST-TFs on glutathione beads, 16-mer random dsDNA library, 0.1% formaldehyde crosslink after washing; high values mean tight binding
Details in all cases: protein: recombinant; tags: N-terminal GST; dsDNA, one strand shown
FLI1 = biological target: T1, FLI1 (Homo sapiens, UniProt Q01543 1-452)
T1 sequence: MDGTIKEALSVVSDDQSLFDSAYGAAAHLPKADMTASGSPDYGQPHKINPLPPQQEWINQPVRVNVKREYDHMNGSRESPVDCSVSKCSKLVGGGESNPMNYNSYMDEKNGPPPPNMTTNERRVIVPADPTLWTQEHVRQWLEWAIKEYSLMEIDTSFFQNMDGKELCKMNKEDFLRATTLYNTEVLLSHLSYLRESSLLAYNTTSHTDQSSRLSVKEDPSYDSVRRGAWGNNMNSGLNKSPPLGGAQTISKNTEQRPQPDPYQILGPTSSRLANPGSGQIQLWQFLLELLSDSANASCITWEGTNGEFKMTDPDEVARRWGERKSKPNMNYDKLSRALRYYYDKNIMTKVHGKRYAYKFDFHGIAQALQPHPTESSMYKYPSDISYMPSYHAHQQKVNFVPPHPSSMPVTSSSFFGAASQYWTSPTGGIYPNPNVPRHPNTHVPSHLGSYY
How it was run: (§1)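 Sequencing on an Illumina NextSeq500 followed washing, crosslinking with 0.1% formaldehyde, proximity ligation (BsaI/T4 ligase, 1 h, 37 °C) and PCR amplification of pools that had been incubated for 30 min at room temperature with 200 nmole of a random double-stranded 16-mer DNA library in Tris/NaCl/DTT/glycerol buffer. Each pool held DNA-barcoded human transcription factors, expressed in yeast as GST fusions and captured on glutathione beads, plus a tag-only sample. Binding signal is a hexamer's read frequency for a factor divided by its frequency in the tag-only sample.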

ELK1 = biological target: T2, ELK1 (Homo sapiens, UniProt P19419 1-428)
T2 sequence: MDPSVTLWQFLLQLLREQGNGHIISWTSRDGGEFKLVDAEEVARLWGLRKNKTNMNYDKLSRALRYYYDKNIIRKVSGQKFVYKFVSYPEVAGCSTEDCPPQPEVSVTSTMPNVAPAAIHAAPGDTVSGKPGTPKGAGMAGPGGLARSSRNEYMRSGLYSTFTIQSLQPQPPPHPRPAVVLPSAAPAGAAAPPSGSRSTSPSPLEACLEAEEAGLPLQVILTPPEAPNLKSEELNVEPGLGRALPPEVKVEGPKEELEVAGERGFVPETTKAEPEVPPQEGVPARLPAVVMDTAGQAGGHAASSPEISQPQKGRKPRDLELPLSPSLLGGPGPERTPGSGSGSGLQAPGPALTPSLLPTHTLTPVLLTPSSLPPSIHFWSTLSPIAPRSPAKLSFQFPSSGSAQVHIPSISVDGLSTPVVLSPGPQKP
How it was run: as §1

GABPA = biological target: T3, GABPA (Homo sapiens, UniProt Q06546 1-454)
T3 sequence: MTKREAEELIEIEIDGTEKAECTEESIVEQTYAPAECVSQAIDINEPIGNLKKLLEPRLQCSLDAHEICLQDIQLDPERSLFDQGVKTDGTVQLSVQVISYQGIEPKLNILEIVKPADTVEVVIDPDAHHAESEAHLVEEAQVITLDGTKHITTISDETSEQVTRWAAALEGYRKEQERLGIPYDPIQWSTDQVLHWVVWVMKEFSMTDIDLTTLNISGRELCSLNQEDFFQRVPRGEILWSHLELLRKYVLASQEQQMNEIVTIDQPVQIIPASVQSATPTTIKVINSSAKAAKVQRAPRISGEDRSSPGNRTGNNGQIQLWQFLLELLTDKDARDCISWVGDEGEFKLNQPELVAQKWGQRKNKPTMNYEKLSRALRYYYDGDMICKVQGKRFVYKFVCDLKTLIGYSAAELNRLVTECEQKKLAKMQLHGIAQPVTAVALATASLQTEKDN
How it was run: as §1

ERG = biological target: T4, ERG (Homo sapiens, UniProt P11308 1-479)
T4 sequence: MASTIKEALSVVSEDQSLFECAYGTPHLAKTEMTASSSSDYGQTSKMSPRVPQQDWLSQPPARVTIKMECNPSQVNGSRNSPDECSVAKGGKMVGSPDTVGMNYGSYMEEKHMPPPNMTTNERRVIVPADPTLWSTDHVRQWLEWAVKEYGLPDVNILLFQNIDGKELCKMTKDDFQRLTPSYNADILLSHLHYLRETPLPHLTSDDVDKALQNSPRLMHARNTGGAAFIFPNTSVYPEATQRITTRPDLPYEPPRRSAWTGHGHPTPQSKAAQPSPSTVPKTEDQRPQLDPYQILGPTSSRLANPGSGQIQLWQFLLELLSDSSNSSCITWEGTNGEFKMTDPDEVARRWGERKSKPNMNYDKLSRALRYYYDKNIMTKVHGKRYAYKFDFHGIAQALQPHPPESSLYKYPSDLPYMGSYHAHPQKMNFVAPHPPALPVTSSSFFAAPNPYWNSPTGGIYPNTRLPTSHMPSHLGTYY
How it was run: as §1

ELF1 = ELF1 (Homo sapiens, UniProt P32519 1-619)
How it was run: as §1

EHF = biological target: T5, EHF (Homo sapiens, UniProt Q9NZC4 1-300)
T5 sequence: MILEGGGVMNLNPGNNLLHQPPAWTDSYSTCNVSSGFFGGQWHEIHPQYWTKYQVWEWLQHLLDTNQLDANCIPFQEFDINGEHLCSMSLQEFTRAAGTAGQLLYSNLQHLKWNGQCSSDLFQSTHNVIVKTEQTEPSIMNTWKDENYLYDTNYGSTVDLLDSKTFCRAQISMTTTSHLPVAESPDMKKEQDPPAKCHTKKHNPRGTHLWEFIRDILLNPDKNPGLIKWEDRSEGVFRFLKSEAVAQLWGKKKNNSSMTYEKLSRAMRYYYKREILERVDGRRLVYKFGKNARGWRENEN
How it was run: as §1

SPI1 = SPI1 (Homo sapiens, UniProt P17947 1-270)
How it was run: as §1

SPIB = SPIB (Homo sapiens, UniProt Q01892 1-262)
How it was run: as §1

ELK3 = biological target: T6, ELK3 (Homo sapiens, UniProt P41970 1-407)
T6 sequence: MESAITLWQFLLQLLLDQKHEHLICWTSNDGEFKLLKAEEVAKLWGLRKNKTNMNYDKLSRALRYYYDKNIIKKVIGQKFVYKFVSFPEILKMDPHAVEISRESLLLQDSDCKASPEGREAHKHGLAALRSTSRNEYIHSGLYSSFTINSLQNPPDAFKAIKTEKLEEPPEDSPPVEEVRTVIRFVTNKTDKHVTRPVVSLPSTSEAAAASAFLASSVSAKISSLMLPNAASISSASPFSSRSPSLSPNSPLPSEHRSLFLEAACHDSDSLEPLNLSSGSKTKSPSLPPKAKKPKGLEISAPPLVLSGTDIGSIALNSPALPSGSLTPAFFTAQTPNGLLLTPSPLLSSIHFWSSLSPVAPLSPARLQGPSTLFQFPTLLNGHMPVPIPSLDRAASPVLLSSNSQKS
How it was run: as §1

SPIB, sequence (Q01892 whole entry): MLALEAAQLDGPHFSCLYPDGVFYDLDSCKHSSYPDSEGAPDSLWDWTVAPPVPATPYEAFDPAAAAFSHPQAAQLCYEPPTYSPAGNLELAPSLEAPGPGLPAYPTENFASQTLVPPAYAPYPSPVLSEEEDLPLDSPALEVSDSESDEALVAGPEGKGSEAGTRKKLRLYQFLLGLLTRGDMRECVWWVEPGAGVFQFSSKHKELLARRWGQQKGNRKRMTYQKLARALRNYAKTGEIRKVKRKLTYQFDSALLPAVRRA
ELF1, sequence (P32519 whole entry): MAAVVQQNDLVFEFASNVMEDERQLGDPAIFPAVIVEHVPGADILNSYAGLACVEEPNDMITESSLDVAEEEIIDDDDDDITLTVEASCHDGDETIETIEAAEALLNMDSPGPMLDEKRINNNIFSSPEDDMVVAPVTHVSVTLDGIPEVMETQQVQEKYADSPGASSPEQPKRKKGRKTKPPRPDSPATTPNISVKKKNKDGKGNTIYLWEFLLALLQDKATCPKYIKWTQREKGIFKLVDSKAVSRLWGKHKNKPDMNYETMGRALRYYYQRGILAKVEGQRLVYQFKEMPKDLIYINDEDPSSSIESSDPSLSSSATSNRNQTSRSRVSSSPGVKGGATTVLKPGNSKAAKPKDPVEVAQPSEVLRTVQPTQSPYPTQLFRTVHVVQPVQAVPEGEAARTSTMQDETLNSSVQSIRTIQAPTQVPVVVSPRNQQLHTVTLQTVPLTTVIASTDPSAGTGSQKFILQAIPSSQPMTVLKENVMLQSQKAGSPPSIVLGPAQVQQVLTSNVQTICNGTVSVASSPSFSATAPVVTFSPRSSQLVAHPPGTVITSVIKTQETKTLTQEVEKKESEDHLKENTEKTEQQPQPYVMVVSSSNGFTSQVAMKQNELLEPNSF

Q: TCGCCT was tested. Which binding signal (FLI1) did it give?
A: The binding signal was 1.32 fold enrichment (6-mer frequency, TF over GST control).

Q: And the binding signal (ELK1)?
A: Its binding signal is 1.36 fold enrichment (6-mer frequency, TF over GST control).

Q: What about the binding signal (GABPA) of the same sequence?
A: Its binding signal is 1.2 fold enrichment (6-mer frequency, TF over GST control).

Q: What about the binding signal (ERG) of the same sequence?
A: The binding signal was 1.31 fold enrichment (6-mer frequency, TF over GST control).

Q: And the binding signal (ELF1)?
A: Its binding signal is 1.21 fold enrichment (6-mer frequency, TF over GST control).

Q: And the binding signal (EHF)?
A: The binding signal was 1.34 fold enrichment (6-mer frequency, TF over GST control).

Q: And the binding signal (SPI1)?
A: The binding signal was 1.16 fold enrichment (6-mer frequency, TF over GST control).

Q: What about the binding signal (SPIB) of the same sequence?
A: Its binding signal is 1.23 fold enrichment (6-mer frequency, TF over GST control).

Q: What about the binding signal (ELK3) of the same sequence?
A: Its binding signal is 1.15 fold enrichment (6-mer frequency, TF over GST control).
